About 2,000 (36%) of roughly 5,500 compounds were called active. About 18% were inconclusive and are not listed. No stated cut-off is given here; in the data, active means normalized growth mostly below about 0.91 (no sharp cut-off); inconclusive means no clear call, values can overlap the other calls; inactive means mostly above about 0.92. The list shows a part of the results.
Assay: chemical genetic growth profiling, strain panel (AID 1159580);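 further: tested at 20 µM; growth read once vehicle control cultures reached saturation at 30 °C; 1 = growth at the plate median or of vehicle wells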
Details: growth OD

Measured: normalized growth

Cn1c(=O)[nH]c2nc[nH]c2c1=O
inactive: S. cerevisiae deletion strains, locus YAL021C, strain ccr4, stronger effect = lower value 0.98 | S. cerevisiae deletion strains, locus YAL026C, strain drs2, stronger effect = lower value 1.01 | S. cerevisiae deletion strains, locus YAL030W, strain snc1, stronger effect = lower value 1 | S. cerevisiae deletion strains, locus YBL061C, strain skt5, stronger effect = lower value 0.992 | S. cerevisiae deletion strains, locus YBR009C, strain hhf1, stronger effect = lower value 0.992 | S. cerevisiae deletion strains, locus YBR021W, strain FUR4, stronger effect = lower value 1.01 | S. cerevisiae deletion strains, locus YBR023C, strain chs3, stronger effect = lower value 0.993 | S. cerevisiae deletion strains, locus YBR171W, strain sec66, stronger effect = lower value 0.972 | S. cerevisiae deletion strains, locus YBR229C, strain ROT2, stronger effect = lower value 0.995 | S. cerevisiae deletion strains, locus YBR231C, strain swc5, stronger effect = lower value 0.989 | S. cerevisiae deletion strains, locus YBR279W, strain paf1, stronger effect = lower value 1 | S. cerevisiae deletion strains, locus YCL011C, strain gbp2, stronger effect = lower value 0.996 | S. cerevisiae deletion strains, locus YCL016C, strain dcc1, stronger effect = lower value 0.994 | S. cerevisiae deletion strains, locus YCL029C, strain bik1, stronger effect = lower value 0.992 | S. cerevisiae deletion strains, locus YCL061C, strain MRC1, stronger effect = lower value 0.999 | S. cerevisiae deletion strains, locus YCL069W, strain vba3, stronger effect = lower value 0.993 | S. cerevisiae deletion strains, locus YCR088W, strain abp1, stronger effect = lower value 1.01 | S. cerevisiae deletion strains, locus YDL005C, strain med2, stronger effect = lower value 0.993 | S. cerevisiae deletion strains, locus YDL035C, strain GPR1, stronger effect = lower value 1.01 | S. cerevisiae deletion strains, locus YDL040C, strain nat1, stronger effect = lower value 0.987 | S. cerevisiae deletion strains, locus YDL074C, strain BRE1, stronger effect = lower value 1.04 | S. cerevisiae deletion strains, locus YDL101C, strain DUN1, stronger effect = lower value 1.01 | S. cerevisiae deletion strains, locus YDL134C, strain PPH21, stronger effect = lower value 1 | S. cerevisiae deletion strains, locus YDL185W, strain tfp1, stronger effect = lower value 1.01 | S. cerevisiae deletion strains, locus YDL192W, strain arf1, stronger effect = lower value 0.985 | S. cerevisiae deletion strains, locus YDR001C, strain nth1, stronger effect = lower value 1 | S. cerevisiae deletion strains, locus YDR069C, strain doa4, stronger effect = lower value 1 | S. cerevisiae deletion strains, locus YDR101C, strain arx1, stronger effect = lower value 0.995 | S. cerevisiae deletion strains, locus YDR137W, strain rgp1, stronger effect = lower value 0.976 | S. cerevisiae deletion strains, locus YDR159W, strain sac3, stronger effect = lower value 1.01 | S. cerevisiae deletion strains, locus YDR162C, strain NBP2, stronger effect = lower value 1.03 | S. cerevisiae deletion strains, locus YDR195W, strain ref2 0.966 | S. cerevisiae deletion strains, locus YDR297W, strain sur2, stronger effect = lower value 1 | S. cerevisiae deletion strains, locus YDR318W, strain mcm21, stronger effect = lower value 0.994 | S. cerevisiae deletion strains, locus YDR334W, strain swr1, stronger effect = lower value 0.998 | S. cerevisiae deletion strains, locus YDR335W, strain msn5, stronger effect = lower value 0.987 | S. cerevisiae deletion strains, locus YDR388W, stronger effect = lower value 0.994 | S. cerevisiae deletion strains, locus YDR392W, strain spt3, stronger effect = lower value 0.972 | S. cerevisiae deletion strains, locus YDR502C, strain sam2, stronger effect = lower value 0.997 | S. cerevisiae deletion strains, locus YEL003W, strain gim4, stronger effect = lower value 1.01 | S. cerevisiae deletion strains, locus YEL037C, strain rad23, stronger effect = lower value 0.992 | S. cerevisiae deletion strains, locus YEL061C, strain CIN8 (second series), stronger effect = lower value 0.995 | S. cerevisiae deletion strains, locus YEL061C, strain CIN8, stronger effect = lower value 1 | S. cerevisiae deletion strains, locus YER015W, strain faa2, stronger effect = lower value 1.01 | S. cerevisiae deletion strains, locus YER016W, strain bim1, stronger effect = lower value 0.993 | S. cerevisiae deletion strains, locus YER110C, stronger effect = lower value 1 | S. cerevisiae deletion strains, locus YER111C, strain swi4, stronger effect = lower value 0.99 | S. cerevisiae deletion strains, locus YER155C, strain BEM2 (second series), stronger effect = lower value 0.992 | S. cerevisiae deletion strains, locus YER155C, strain BEM2, stronger effect = lower value 1.01 | S. cerevisiae deletion strains, locus YER167W, strain BCK2, stronger effect = lower value 0.997 | S. cerevisiae deletion strains, locus YFR010W, strain ubp6, stronger effect = lower value 1.01 | S. cerevisiae deletion strains, locus YGL078C, strain dbp3, stronger effect = lower value 1.01 | S. cerevisiae deletion strains, locus YGL086W, strain mad1, stronger effect = lower value 1.01 | S. cerevisiae deletion strains, locus YGL167C, strain pmr1, stronger effect = lower value 1 | S. cerevisiae deletion strains, locus YGL173C, strain kem1, stronger effect = lower value 1.02 | S. cerevisiae deletion strains, locus YGL227W, strain vid30, stronger effect = lower value 1 | S. cerevisiae deletion strains, locus YGL240W, strain doc1, stronger effect = lower value 1.01 | S. cerevisiae deletion strains, locus YGL248W, strain PDE1, stronger effect = lower value 0.996 | S. cerevisiae deletion strains, locus YGL253W, strain hxk2, stronger effect = lower value 1 | S. cerevisiae deletion strains, locus YGR078C, strain PAC10, stronger effect = lower value 1.01 | S. cerevisiae deletion strains, locus YGR135W, strain pre9, stronger effect = lower value 1.01 | S. cerevisiae deletion strains, locus YGR252W, strain gcn5, stronger effect = lower value 1.01 | S. cerevisiae deletion strains, locus YHR013C, strain ard1, stronger effect = lower value 0.989 | S. cerevisiae deletion strains, locus YHR027C, strain rpn1, stronger effect = lower value 1.02 | S. cerevisiae deletion strains, locus YHR030C, strain SLT2, stronger effect = lower value 1.02 | S. cerevisiae deletion strains, locus YHR079C, strain IRE1 (second series), stronger effect = lower value 1 | S. cerevisiae deletion strains, locus YHR094C, strain hxt1, stronger effect = lower value 0.993 | S. cerevisiae deletion strains, locus YHR129C, strain ARP1, stronger effect = lower value 1 | S. cerevisiae deletion strains, locus YHR142W, strain chs7, stronger effect = lower value 0.997 | S. cerevisiae deletion strains, locus YHR200W, strain rpn10, stronger effect = lower value 0.983 | S. cerevisiae deletion strains, locus YIL066C, strain RNR3, stronger effect = lower value 1.01 | S. cerevisiae deletion strains, locus YIL073C, strain SPO22, stronger effect = lower value 1.03 | S. cerevisiae deletion strains, locus YIL125W, strain kgd1, stronger effect = lower value 1 | S. cerevisiae deletion strains, locus YIR030C, strain dcg1, stronger effect = lower value 0.995 | S. cerevisiae deletion strains, locus YJL092W, strain hpr5, stronger effect = lower value 1 | S. cerevisiae deletion strains, locus YJL095W, strain BCK1 (second series), stronger effect = lower value 0.997 | S. cerevisiae deletion strains, locus YJL095W, strain BCK1, stronger effect = lower value 1.03 | S. cerevisiae deletion strains, locus YJL115W, strain asf1, stronger effect = lower value 1.01 | S. cerevisiae deletion strains, locus YJL129C, strain trk1, stronger effect = lower value 1.01 | S. cerevisiae deletion strains, locus YJL134W, strain LCB3, stronger effect = lower value 1.01 | S. cerevisiae deletion strains, locus YJL154C, strain vps35, stronger effect = lower value 0.997 | S. cerevisiae deletion strains, locus YJL164C, strain tpk1, stronger effect = lower value 0.981 | S. cerevisiae deletion strains, locus YJL166W, strain qcr8, stronger effect = lower value 0.995 | S. cerevisiae deletion strains, locus YJL168C, strain set2, stronger effect = lower value 0.994 | S. cerevisiae deletion strains, locus YJL187C, strain SWE1 (second series), stronger effect = lower value 1.01 | S. cerevisiae deletion strains, locus YJL187C, strain SWE1, stronger effect = lower value 1 | S. cerevisiae deletion strains, locus YJR043C, strain POL32, stronger effect = lower value 1.03 | S. cerevisiae deletion strains, locus YJR075W, strain HOC1, stronger effect = lower value 1.01 | S. cerevisiae deletion strains, locus YKL068W, stronger effect = lower value 1 | S. cerevisiae deletion strains, locus YKL085W, strain MDH1 (second series), stronger effect = lower value 1.02 | S. cerevisiae deletion strains, locus YKL085W, strain MDH1, stronger effect = lower value 1.02 | S. cerevisiae deletion strains, locus YKL160W, strain elf1, stronger effect = lower value 0.978 | S. cerevisiae deletion strains, locus YKL190W, strain CNB1, stronger effect = lower value 1.02 | S. cerevisiae deletion strains, locus YKR001C, strain vps1, stronger effect = lower value 1.01 | S. cerevisiae deletion strains, locus YKR026C, strain gcn3, stronger effect = lower value 0.999 | S. cerevisiae deletion strains, locus YKR091W, strain srl3, stronger effect = lower value 0.997 | S. cerevisiae deletion strains, locus YLL001W, strain dnm1, stronger effect = lower value 0.977 | S. cerevisiae deletion strains, locus YLL026W, stronger effect = lower value 1 | S. cerevisiae deletion strains, locus YLL041C, strain sdh2, stronger effect = lower value 0.999 | S. cerevisiae deletion strains, locus YLR027C, strain aat2, stronger effect = lower value 0.991 | S. cerevisiae deletion strains, locus YLR039C, strain RIC1, stronger effect = lower value 1.03 | S. cerevisiae deletion strains, locus YLR058C, strain SHM2, stronger effect = lower value 1.01 | S. cerevisiae deletion strains, locus YLR102C, strain apc9, stronger effect = lower value 1.01 | S. cerevisiae deletion strains, locus YLR221C, strain rsa3, stronger effect = lower value 1.01 | S. cerevisiae deletion strains, locus YLR258W, strain gsy2, stronger effect = lower value 1.01 | S. cerevisiae deletion strains, locus YLR262C, strain YPT6 (second series), stronger effect = lower value 0.979 | S. cerevisiae deletion strains, locus YLR262C, strain YPT6, stronger effect = lower value 1.04 | S. cerevisiae deletion strains, locus YLR268W, strain sec22, stronger effect = lower value 1.01 | S. cerevisiae deletion strains, locus YLR320W, strain mms22, stronger effect = lower value 1 | S. cerevisiae deletion strains, locus YLR330W, strain CHS5, stronger effect = lower value 1 | S. cerevisiae deletion strains, locus YLR342W, strain FKS1 (second series), stronger effect = lower value 1.01 | S. cerevisiae deletion strains, locus YLR342W, strain FKS1, stronger effect = lower value 1 | S. cerevisiae deletion strains, locus YLR357W, strain rsc2, stronger effect = lower value 0.977 | S. cerevisiae deletion strains, locus YLR370C, strain arc18, stronger effect = lower value 0.999 | S. cerevisiae deletion strains, locus YLR371W, strain rom2, stronger effect = lower value 1 | S. cerevisiae deletion strains, locus YLR384C, strain iki3, stronger effect = lower value 1 | S. cerevisiae deletion strains, locus YLR418C, strain cdc73, stronger effect = lower value 1.01 | S. cerevisiae deletion strains, locus YML016C, strain PPZ1, stronger effect = lower value 1 | S. cerevisiae deletion strains, locus YML032C, strain rad52, stronger effect = lower value 0.991 | S. cerevisiae deletion strains, locus YML120C, strain ndi1, stronger effect = lower value 1 | S. cerevisiae deletion strains, locus YML124C, strain tub3, stronger effect = lower value 0.996 | S. cerevisiae deletion strains, locus YMR058W, strain fet3, stronger effect = lower value 1.01 | S. cerevisiae deletion strains, locus YMR078C, strain ctf18, stronger effect = lower value 0.996 | S. cerevisiae deletion strains, locus YMR125W, strain sto1, stronger effect = lower value 0.998 | S. cerevisiae deletion strains, locus YMR129W, stronger effect = lower value 1 | S. cerevisiae deletion strains, locus YMR205C, strain PFK2, stronger effect = lower value 0.998 | S. cerevisiae deletion strains, locus YMR223W, strain ubp8, stronger effect = lower value 0.991 | S. cerevisiae deletion strains, locus YMR231W, strain pep5, stronger effect = lower value 0.967 | S. cerevisiae deletion strains, locus YMR307W, strain GAS1, stronger effect = lower value 1.05 | S. cerevisiae deletion strains, locus YNL067W, strain RPL9B, stronger effect = lower value 1.02 | S. cerevisiae deletion strains, locus YNL071W, strain lat1, stronger effect = lower value 1 | S. cerevisiae deletion strains, locus YNL153C, strain GIM3, stronger effect = lower value 0.998 | S. cerevisiae deletion strains, locus YNL209W, strain ssb2, stronger effect = lower value 0.998 | S. cerevisiae deletion strains, locus YNL233W, strain BNI4, stronger effect = lower value 1.01 | S. cerevisiae deletion strains, locus YNL248C, strain rpa49, stronger effect = lower value 1.01 | S. cerevisiae deletion strains, locus YNL250W, strain rad50, stronger effect = lower value 0.994 | S. cerevisiae deletion strains, locus YNL271C, strain bni1, stronger effect = lower value 1 | S. cerevisiae deletion strains, locus YNL298W, strain CLA4, stronger effect = lower value 0.999 | S. cerevisiae deletion strains, locus YNL307C, strain MCK1, stronger effect = lower value 1 | S. cerevisiae deletion strains, locus YNL322C, strain KRE1 (second series), stronger effect = lower value 1.01 | S. cerevisiae deletion strains, locus YNL322C, strain KRE1, stronger effect = lower value 1.01 | S. cerevisiae deletion strains, locus YNR049C, strain mso1, stronger effect = lower value 1.02 | S. cerevisiae deletion strains, locus YNR052C, strain pop2, stronger effect = lower value 0.996 | S. cerevisiae deletion strains, locus YOL012C, strain htz1 0.704 | S. cerevisiae deletion strains, locus YOL147C, strain pex11, stronger effect = lower value 1.01 | S. cerevisiae deletion strains, locus YOR001W, strain rrp6, stronger effect = lower value 1.02 | S. cerevisiae deletion strains, locus YOR061W, strain CKA2, stronger effect = lower value 1.01 | S. cerevisiae deletion strains, locus YOR069W, strain VPS5, stronger effect = lower value 1.01 | S. cerevisiae deletion strains, locus YOR070C, strain gyp1, stronger effect = lower value 1 | S. cerevisiae deletion strains, locus YOR080W, strain dia2, stronger effect = lower value 1.01 | S. cerevisiae deletion strains, locus YOR083W, strain WHI5, stronger effect = lower value 0.975 | S. cerevisiae deletion strains, locus YOR106W, strain vam3, stronger effect = lower value 1 | S. cerevisiae deletion strains, locus YOR136W, strain idh2, stronger effect = lower value 0.998 | S. cerevisiae deletion strains, locus YOR144C, strain elg1, stronger effect = lower value 0.996 | S. cerevisiae deletion strains, locus YOR184W, strain ser1, stronger effect = lower value 1.02 | S. cerevisiae deletion strains, locus YOR265W, strain rbl2, stronger effect = lower value 0.994 | S. cerevisiae deletion strains, locus YOR270C, strain vph1, stronger effect = lower value 1 | S. cerevisiae deletion strains, locus YOR290C, strain snf2, stronger effect = lower value 0.961 | S. cerevisiae deletion strains, locus YOR316C, strain cot1, stronger effect = lower value 0.992 | S. cerevisiae deletion strains, locus YPL051W, strain arl3, stronger effect = lower value 0.97 | S. cerevisiae deletion strains, locus YPL078C, strain atp4, stronger effect = lower value 0.97 | S. cerevisiae deletion strains, locus YPL106C, strain sse1, stronger effect = lower value 0.994 | S. cerevisiae deletion strains, locus YPL240C, strain hsp82, stronger effect = lower value 0.999 | S. cerevisiae deletion strains, locus YPL241C, strain CIN2, stronger effect = lower value 1.01 | S. cerevisiae deletion strains, locus YPR119W, strain clb2, stronger effect = lower value 0.995 | S. cerevisiae deletion strains, locus YPR141C, strain kar3, stronger effect = lower value 0.997 | S. cerevisiae deletion strains, locus YPR163C, strain tif3, stronger effect = lower value 0.988 | S. cerevisiae deletion strains, locus YPR167C, strain met16, stronger effect = lower value 0.997 | S. cerevisiae deletion strains, strain wtn01, stronger effect = lower value 1.02 | S. cerevisiae strains, strain wild type, stronger effect = lower value 1.01
